TDP1 cell noCPT – qHTS for Inhibitors of human tyrosyl-DNA phosphodiesterase 1 (TDP1): qHTS in cells in absence of CPT. actives 15% (n = 420,000). Potency, µM (highest dose often 46.2 µM), for the others: top-dose activity change, negative = growth inhibition, hits mostly inhibitors. DT40 Tdp1-/- hTDP1 cells, no CPT, ATP luminescence, 48 h. AID 686978, 2013; also: potency is read from the fitted curve at half-maximal effect; nearly all actives have a fitted effect of over 55% in size
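Readout: luminescence from CellTiter-Glo after 30 min in the dark at RT. Cells: DT40 Tdp1-/- with stable hTDP1, 400/well. Exposure: compounds alone, ≥48 hr, 37 °C.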
HT1080NT lethal – kills 2HG-producing HT-1080-NT fibrosarcoma cells; HT-1080-NT fibrosarcoma viability, CellTiter-Glo ATP luminescence, 48 h; Potency, µM (top dose mostly 46.1 µM), for inactives: top-dose activity, negative = less viability, usual class: cytotoxic; actives 1.6% (n = 360,000); AID 686970;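 also: NT is the 2HG producing partner of a matched IDH1 knockdown line; potency is read from the fitted curve at half-maximal effect; 0% = DMSO-treated cells and -100% = media-only wells without cells; nearly all actives have a fitted effect of over 55% in size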
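Read-out is CellTiter-Glo luminescence after 10 minutes at room temperature, following 48 hours' compound treatment of HT-1080-NT cells (750 cells/well, RPMI, 5% FBS, 37 degrees C).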
DT40 TDP1 CPT – DT40-hTDP1 cell growth loss with CPT. chicken DT40 Tdp1-/-;hTDP1 cells + 20 nM CPT, ATP luminescence, 48 h. Potency, µM (highest dose often 46.2 µM), without a hit: top-dose activity change, negative = growth inhibition, hits mostly inhibitors. actives 12% (n = 420,000); also: potency is read from the fitted curve at half-maximal effect; nearly all actives have a fitted effect of over 55% in size
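Cell growth measured by CellTiter-Glo luminescence after a minimum 48 h, 37 C compound exposure with 20 nM CPT in Tdp1-knockout DT40 cells stably expressing hTDP1, seeded 400/well; qHTS titration format.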
IL-1B inflam inh – blocks inflammasome-driven IL-1 beta release; THP-1 LPS/ATP IL-1B secretion, AlphaLISA, 16 h; active compounds read low; activity change, % at 57.5 µM; actives 4.7% (n = 360,000); in the data active = activity change below about -50%; inconclusive = mostly about -30% to -49%
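Secreted IL-1B measured by AlphaLISA bead assay after 16 h compound exposure of THP-1 cells; compounds (final up to 57.5 uM) added 1 h before LPS (250 ng/mL) and ATP (1.25 mM) stimulation; lower signal means less secretion.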
HT1080 IDH1KD tx – toxicity to HT-1080 IDH1 knockdown cells (counter line) | HT-1080 IDH1 knockdown viability, ATP luminescence, 48 h | actives 2% (n = 360,000) | Potency, µM (series often up to 46.1 µM), inactives show top-dose activity, negative = toxicity, most hits filed as cytotoxic | AID 686971;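 also: potency is read from the fitted curve at half-maximal effect; 0% = DMSO wells and -100% = cell-free medium wells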
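IDH1KD HT-1080 cells, 750/well, RPMI + 5% FBS; compound pinned after 2 h settling; 48 h, 37 °C; CellTiter-Glo luminescence; % activity normalised to DMSO and no-cell wells; curves fitted, classed by r2 and efficacy.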
* = called active by the depositor; ? = inconclusive; · = no result given; [ ] = remark or other dose. Rows were chosen to be rich in hits. Some 19% of all compounds tested hit in one or more screens of this group. Unless noted, calls follow the shape of the dose curve; as a rule, active = well fitted curve in the direction sought with a large enough effect; inconclusive = small, poorly fitted or top-dose-only effect, or another doubt; inactive = no such curve, though single readings can be large; an effect the other way counts as inactive or inconclusive. Unless noted, % is scaled to controls: 0 for no effect and ±100 for the full control effect.

SMILES | TDP1 cell noCPT | HT1080NT lethal | DT40 TDP1 CPT | IL-1B inflam inh | HT1080 IDH1KD tx
COc1ccccc1COCC(O)CNCCc1ccc(C(F)(F)F)cc1 (stereo unspecified) | ? | -12% | ? | -78* | -15%
CCCOc1ccc(NC(=O)CC2C(=O)N(C)C(=S)N2Cc2cccs2)cc1 (stereo unspecified) | ? | -24% | ? | -18 | -25%
Cc1cc2c(cc1NC(=O)c1ccc(C(C)(C)C)cc1)n(C)c(=O)c(=O)n2C | 26µM* | · | 23µM* | · | ·
CCCCCCCCN1C(=O)[C@H](CC(=O)NCC2CCCCC2)C[C@@]2(C(=O)OC)CCCCC=C12 | 16µM* | -4% | 21µM* | 0 | -22%
COc1cc(NC(=O)c2cc3c(Cl)nc4ccccc4c3s2)cc(OC)c1OC | 8.2µM* | 14% | 10µM* | -13 | 18%
CCCc1ccc2oc(C(=O)NCCc3cnn(C)c3)c(C)c2c1 | 16µM* | 0% | 16µM* | 3 | 0%
COc1cc(NC(=O)Cn2nc(C(F)(F)F)c3c2CCC3)cc(OC)c1OC | 9.2µM* | · | ? | · | ·
CC1CN(C=O)CC(C)N1CCN1C(C)CN(C=O)CC1C (stereo unspecified) | -2% | -2% | 7% | 4 | -1%
Cc1oc2cc3oc(=O)c(CCC(=O)NCCCN4CCOCC4)c(C)c3cc2c1C | ? | -10% | 23µM* | ? | -10%
CN(C(=O)C1Cc2c(-c3ccc(Cl)cc3)ccnc2O1)c1ccccc1 (stereo unspecified) | ? | -20% | ? | -4 | -1%
N#Cc1ccc(C(=O)NC2CCCCCCC2)cc1 | ? | 2% | -21% | -3 | -10%
Nc1ncn(C(=S)Nc2ccccc2)n1 | 1.3µM* | 6% | 1.2µM* | ? | 9%
O=C(NNC(=O)C1CCN(Cc2ccccc2)CC1)c1cccc(Cl)c1 | -24% | -2% | 26% | -4 | 0%
CCOc1ccccc1NC(=O)CCc1c(C)nc2cc(-c3ccccc3)nn2c1C | 12µM* | · | 18µM* | · | ·
CCOC(=O)c1cnc2ccc(OCC)cc2c1Nc1cc(Cl)c(OC)cc1OC | 26µM* | · | 15µM* | · | ·
COc1ccc(CCNC(=O)CCCn2c(=O)c3cccn3c3ccc(F)cc32)cc1OC | 12µM* | · | 15µM* | · | ·
CC1(C(=O)NC2CCCCCCC2)CC1(Cl)Cl (stereo unspecified) | -16% | 4% | -23% | -9 | -9%
CCOC(=O)c1cc(C)n(-n2cnnc2)c1C | -14% | -2% | 1% | -1 | -1%
Cc1ccc(-c2nc3ccccn3c2Nc2ccccc2C)s1 | 21µM* | · | ? | · | ·
COc1ccc(C(C)(C)C)cc1NC(=O)CN1C(=O)C(=O)N(Cc2ccco2)C1=O | 2% | 0% | 1% | 4 | 1%
Cc1ccc(C)c(N=Nc2ccc(O)c3ncccc23)c1 | 2.1µM* | ? | 2.1µM* | 154 | ?
COc1ccc(N=C2NC(=O)/C(=C/c3ccc(O)c(OC)c3)S2)cc1 | ? | -16% | ? | -67* | 2%
CCCCCC(=O)N1C[C@@H](n2cc(COC(=O)c3ccccc3)nn2)[C@H](O)C[C@@H]1c1ccc(C)cc1 | -17% | 18% | -21% | 24 | 9%
c1ccc(C2CCCN(Cc3nc(CC4CC4)no3)CC2)cc1 (stereo unspecified) | -19% | -5% | -12% | -3 | -12%
CCOC(=O)c1cc(C)sc1NC(=O)CSC1=NCCS1 | -25% | -12% | ? | -61* | -3%
SMILES | TDP1 cell noCPT | HT1080NT lethal | DT40 TDP1 CPT | IL-1B inflam inh | HT1080 IDH1KD tx
COc1ccccc1Nc1nc(N)nc(CCl)n1 | 13µM* | 23µM* | 18µM* | -100* | 12µM*
COc1cccc(/C(O)=C2/C(=O)C(=O)N(c3cc(C)on3)C2c2cccs2)c1 (stereo unspecified) | 3.7µM* | ? | ? | 1 | ?
COc1cc(Cn2c(=O)sc3ccccc32)ccc1OC(C)C | 21µM* | · | ? | · | ·
Cc1cccc(C)c1NC(=O)CN1C(=O)c2ccccc2Sc2ncccc21 | -29% | · | ? | · | ·
O=C(CN1CCCN(Cc2ccc(F)cc2)S1(=O)=O)Nc1ccc2c(c1)OCCO2 | -16% | · | -3% | · | ·
CCOC(=O)c1c(C)[nH]c(C)c1S(=O)(=O)NCC(=O)Nc1cccc(SC)c1 | -17% | · | ? | · | ·
CC(C)(C)c1ccc(-n2ncc3c2CCCC3NC(=O)CCN2CCCO2)cc1 (stereo unspecified) | ? | -10% | 23µM* | 38 | -7%
Cn1c(CNC(=O)CSc2nc(-c3ccccc3F)nc3cc(=O)[nH]n23)nc2ccccc21 | -8% | · | -8% | · | ·
CN(CCC(=O)Nc1ccc(Br)cc1)Cc1ccccc1 | ? | ? | ? | -62* | -5%
O=C(CCNC(=O)c1ccccc1Cl)NN=Cc1ccccc1[N+](=O)[O-] | ? | -2% | ? | -9 | 1%
Cc1nc2c(OCCC3CCCCC3)cccn2c1N(C)C(=O)CCC1CCCC1 | 16µM* | ? | ? | -53* | ?
CCc1ccc2oc(C(=O)Nc3cc(Cl)ccc3OC)cc(=O)c2c1 | 8% | · | -1% | · | ·
CC(C)(C)OC(=O)C[C@@H]1C/C=C\C[C@H](CC(=O)N(CCO)Cc2ccccc2)C(=O)N[C@H](C(C)(C)C)COC1=O | ? | -2% | ? | 14 | 2%
CCCCCCCC[N+](C)(C)CCCCCCCC | 1.5µM* | · | 1.7µM* | · | ·
CCNC(=O)NC(=O)CSc1ccc(S(=O)(=O)N2CCOCC2)cn1 | 1% | 0% | -7% | 5 | 5%
Cc1cc(NC(=O)c2cc(-c3ccccc3C)nc3ccccc23)no1 | 21µM* | -8% | ? | 26 | 3%
CC(C)N(C(=O)CSc1nc2ccccc2n1Cc1ccccc1F)C(C)C | 16µM* | 2% | 16µM* | -10 | -29%
CC(=O)N1c2ccc(S(=O)(=O)NCCC(=O)NCCc3ccc(C)cc3)cc2CC1C (stereo unspecified) | ? | 0% | 21µM* | 40 | -27%
O=c1cc(CN2CCN(c3ccccc3)CC2)c2c(ccc3ccccc32)o1 | ? | 8% | ? | 8 | 9%
N=c1sccn1CC(=O)Nc1ccccc1Cc1ccccc1 | ? | -5% | ? | -51* | 7%
